Screens (PubChem BioAssay)
VLA-4 inh: inhibition in a human VLA-4 binding assay; P13612; VLA-4 expressing cells, ligand binding flow cytometry; inhibition, % (about 7 µM as worked out from the volumes in the protocol); 330,000 compounds, 0.2% hits; in the data active = inhibition above about 50%
MEKK3 PB1 HTS: MEKK3-MEK5 PB1 interaction, increase or decrease; bead-based flow cytometry, Alexa488-MEK5 binding to MEKK3; actives lie on both sides; 0 = blocked by unlabeled MEK5, 100 = vehicle; AID 1529; 290,000 compounds, 1.4% hits; binding response (% of control), % at 10 µM;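 active = binding response more than 3 SD above or below the average of its plate-row segment, actives on both sides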;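 note: Alexa488 bead fluorescence after subtracting the streptavidin-only scavenger bead signal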
MEKK2mut PB1 HTS: signal of MEK5 binding to mutant human MEKK2 PB1 domain. bead flow cytometry, Alexa488-MEK5 binding to MEKK2 mutant. percent response, % at 10 µM. 290,000 compounds, 0.35% hits. AID 1530; in the data active = percent response above about 24%, passing the limit was not always enough
MEKK2 WT-MEK5: raises or lowers MEK5 binding to wildtype human MEKK2 PB1 domain; binding response (% of control), % at 10 µM; bead flow cytometry, Alexa488-MEK5 binding to MEKK2 WT; actives lie on both sides; 290,000 compounds, 1.1% hits; AID 1531; Q9Y2U5; in the data active = binding response below about 67% or above about 130%
MEKK2wt confirm: raises or lowers MEK5 binding to wildtype human MEKK2, retest | AID 1892 | 5,900 compounds, 2.4% hits | bead flow cytometry, Alexa488-MEK5 binding to MEKK2 WT; actives lie on both sides | binding response (% of control), % at 10 µM | shares compounds with MEKK3 PB1 HTS; in the data active = binding response below about 16% or above about 210%; inactive = in between
MEKK2mut-MEK5: signal of MEK5 binding to mutant human MEKK2, retest; shares compounds with MEKK3 PB1 HTS; bead flow cytometry, Alexa488-MEK5 binding to MEKK2 mutant; percent response, % at 10 µM; 5,900 compounds, 2% hits; in the data active = percent response mostly above about 71%, no sharp cut-off; inactive = mostly below about 38%;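 note: higher means compound restores mutant binding toward wildtype level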
MEKK3-MEK5 inh: MEKK3-MEK5 PB1 inhibition, single concentration confirmation; shares compounds with MEKK3 PB1 HTS; bead flow cytometry, Alexa488-MEK5 binding to MEKK3; active compounds read low; binding response (% of control), % at 10 µM; 5,900 compounds, 1.8% hits; AID 1894;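 active = binding response below 72% of control, or above a set upper limit, though filed actives all read lower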;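 note: lower values mean stronger disruption of MEK5 binding to MEKK3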
Numbers stand for hits; i = inactive; nt = no result shown; [ ] = remark or other dose. An excerpt weighted towards active compounds, which were near 2.2% of everything screened.

SMILES	VLA-4 inh	MEKK3 PB1 HTS	MEKK2mut PB1 HTS	MEKK2 WT-MEK5	MEKK2wt confirm	MEKK2mut-MEK5	MEKK3-MEK5 inh
Cc1onc(-c2ccccc2)c1C(=O)Nc1sc2c(c1C#N)CCC2	i	i	i	i	nt	nt	nt
Oc1ccccc1C(=S)N1CCN(C(=S)c2ccccc2O)CC1	i	i	i	i	nt	nt	nt
CC1CCN(C(=O)C2CCC(C)(C(=O)O)C2(C)C)CC1 (configuration not stated)	nt	135.0	i	i	i	i	i
COc1cccc(-c2nn(C)c3sc(C(=O)NCCCN(C)Cc4ccccc4)cc23)c1	i	i	i	147	i	i	i
COc1ccc2nc(N(CCN(C)C)C(=O)/C=C/c3cccs3)sc2c1	i	i	i	i	nt	nt	nt
O=C(NNc1c(Cl)cncc1Cl)c1sccc1Cl	i	132.0	i	i	i	i	i
CC(=O)c1ccc(N2CCc3ccccc3C2)c([N+](=O)[O-])c1	i	72[inhibitor]	i	i	i	i	i
COc1ccc(CCN2C(=O)CCC2(C)C(=O)NC2CCCC2)cc1OC (configuration not stated)	i	35.0[inhibitor]	i	45.0[inhibitor]	i	i	i
Cc1ccc(CN(C)C(=O)CCc2c[nH]c3ccccc23)o1	i	i	i	i	nt	nt	nt
CCN1CCN(/C=N/c2nc(C)cs2)CC1	i	2.0[inhibitor]	i	-2.0[inhibitor]	i	i	i
COc1ccc2c(c1)c(C(C)=O)c(C)n2-c1ccccc1OC	i	nt	nt	nt	nt	nt	nt
CCCN(C(=O)c1ccco1)c1nnc(-c2cccc(C)c2)s1	i	i	i	i	nt	nt	nt
CC(C)(C)c1ccc(/C=C/C(=O)c2ccc(NC3=NCCCS3)cc2)cc1	i	i	i	139	i	i	i
CCCCNS(=O)(=O)c1ccc2nc(-c3cccnc3)cc(C(=O)NCCCOCC)c2c1	i	i	i	i	nt	nt	nt
CCC(O)(CC)C(=O)N/N=C/c1cc(Br)cc(Br)c1O	i	134	i	i	i	i	i
COc1cccc(CNC(=O)Cc2ccc(S(=O)(=O)N3CCOCC3)s2)c1	i	nt	nt	nt	nt	nt	nt
c1ccc(-c2nnc(CN3CCCc4ccccc43)o2)cc1	i	i	26	9.0	i	i	i
COc1cc(CNCCc2c[nH]c3ccccc23)ccc1OCc1ccccc1F	i	i	60	244	i	73	i
CCN(CC)C(=O)c1cccc(NC(=O)C2CCN(C(=O)c3cccs3)CC2)c1	i	nt	nt	nt	nt	nt	nt
COc1cc(OC)cc(C(=O)NC(=S)NCc2ccco2)c1	i	i	i	i	nt	nt	nt
COc1ccc2[nH]c(C)c(CCNC(=S)Nc3cccc(C)c3)c2c1	i	1.0[inhibitor]	i	1.0[inhibitor]	i	i	i
C#CC(=O)N(c1cccc(OC)c1)C(C(=O)NC1CCCC1)c1cccs1 (configuration not stated)	i	i	i	i	nt	nt	nt
CC1(C)Cc2c(cnn2-c2ccc(F)cc2)C(NC(=O)CCCN2CCCCC2=O)C1 (configuration not stated)	i	i	i	i	nt	nt	nt
CCn1c(N2CCN(S(=O)(=O)c3ccccc3C(F)(F)F)CC2)nc2ccccc21	i	2.0[inhibitor]	i	2.0[inhibitor]	i	i	i
COc1ccc(N2CCN(C(=O)CSc3ccc(C)cc3)CC2)cc1	i	130	i	i	i	i	i
SMILES	VLA-4 inh	MEKK3 PB1 HTS	MEKK2mut PB1 HTS	MEKK2 WT-MEK5	MEKK2wt confirm	MEKK2mut-MEK5	MEKK3-MEK5 inh
CC(=O)c1ccc(N(C(=O)c2ccco2)C(C(=O)NC2CCCC2)c2cccs2)cc1 (configuration not stated)	i	i	i	i	nt	nt	nt
O=C(CCc1nnc2ccc(N3CCCC3)nn12)Nc1cc(F)ccc1F	i	i	i	i	nt	nt	nt
CC(C)C(CCNC1CCN(C)CC1)c1ccc(Cl)cc1 (configuration not stated)	i	i	i	i	nt	nt	nt
CSCC[C@H](NC(=O)[C@H](Cc1ccccc1)n1c(=O)[nH]c2ccccc2c1=O)C(=O)N[C@@H](Cc1ccccc1)C(=O)O	i	i	i	i	nt	nt	nt
C=CCOc1ccc(/C=C2\N=C(C)OC2=O)cc1OC	i	61[inhibitor]	i	53[inhibitor]	i	i	i
COc1ccc(NC(=O)c2cccc(OC(F)F)c2)cc1Cl	nt	i	i	i	nt	nt	nt
O=C(C[n+]1ccccc1)N/N=C/c1cc(Br)cc(Br)c1O	i	i	i	i	nt	nt	nt
COc1ccc2cc(/C=N/O)c(Cl)nc2c1	i	67.0[inhibitor]	i	i	i	i	i
COc1ccc(S(=O)(=O)N2CCC(C(=O)NCCc3ccc4c(c3)OCO4)CC2)cc1	i	48[inhibitor]	i	i	i	i	i
CSc1ncccc1C(=O)OCC(=O)NCCc1ccccc1	i	nt	nt	nt	nt	nt	nt
COc1ccc(NC(=O)[C@@H](NC(N)=O)C(C)C)cc1Cl	i	i	i	i	nt	nt	nt
COc1ccc(C2c3ccc4ccccc4c3Oc3ncn(CCO)c(=N)c32)cc1 (configuration not stated)	i	i	i	151	i	i	i
COCCn1c(C)cc(/C=C(\C#N)C(=O)OCC(=O)N(C)c2c(N)n(Cc3ccccc3)c(=O)[nH]c2=O)c1C	i	nt	nt	nt	nt	nt	nt
N#Cc1nc(COc2ccc(-c3ccccc3)cc2)oc1NCCCN1CCOCC1	i	i	i	140.0	i	i	i
COC(=O)c1ccccc1S(=O)(=O)NCc1nc2nc(C)cc(C)n2n1	i	i	i	i	nt	nt	nt
COc1ccc(/C=C\c2onc(C)c2S(=O)(=O)N2CCC(C(=O)NCc3ccco3)CC2)cc1	i	130	i	i	i	i	i
O=C(NCCc1ccc2c(c1)OCO2)C1CCN(S(=O)(=O)c2ccc(Cl)cc2)CC1	i	i	i	i	nt	nt	nt
NC(=O)c1cc2cc(Br)ccc2o/c1=N/NC(=O)c1cccc(F)c1	i	i	i	i	nt	nt	nt
CC(C)C1COC(c2cccn2Cc2ccccc2Cl)=N1 (configuration not stated)	i	i	i	i	nt	nt	nt
OC(CN1CCCCC1)Cn1c2ccccc2c2cc(Br)ccc21 (configuration not stated)	i	i	35	161	i	i	i
Cc1nn2c(N3CCN(C)CC3)cc(C(C)(C)C)nc2c1-c1ccccc1	i	i	i	144	i	i	i
COCc1cc(C)nc(SCC(=O)N2CCC(C)CC2)c1C#N	i	6.0[inhibitor]	i	8.0[inhibitor]	i	i	i
COC(=O)CCC(=O)OC1(C)C(=O)C=C2C=C(C3CC3)N(c3ccccc3)C=C2C1=O (configuration not stated)	i	i	i	i	nt	nt	nt
Cc1ccc(CSc2nnc(CS(=O)Cc3ccc(Cl)cc3Cl)n2C)cc1 (configuration not stated)	i	i	i	i	nt	nt	nt
CCN1CCN(Cc2ccc(NC(=O)c3ccc(C)c(NC(=O)c4ccno4)c3)cc2C(F)(F)F)CC1	i	i	i	i	nt	nt	nt
